# BoNT F protease – BoNT F light chain protease inhibition; Multiplex microsphere protease cleavage assay, flow cytometry; inhibition, % at 10 µM; 360,000 compounds, 0.22% hits; AID 588497; in the data active = inhibition above about 35%, passing the limit was not always enough; inconclusive = no clear call, values can overlap the other calls; also: plate controls were buffer without enzyme for full effect and enzyme alone for no effect
# Anthrax LF inh2 – blocks Bacillus anthracis lethal factor protease | P15917 | 360,000 compounds, 0.12% hits | AID 588501 | multiplex microsphere protease cleavage assay, LF | inhibition, % at 10 µM; also: plate controls were buffer without enzyme for full effect and enzyme alone for no effect
# Target sequence (P15917 whole entry, looked up): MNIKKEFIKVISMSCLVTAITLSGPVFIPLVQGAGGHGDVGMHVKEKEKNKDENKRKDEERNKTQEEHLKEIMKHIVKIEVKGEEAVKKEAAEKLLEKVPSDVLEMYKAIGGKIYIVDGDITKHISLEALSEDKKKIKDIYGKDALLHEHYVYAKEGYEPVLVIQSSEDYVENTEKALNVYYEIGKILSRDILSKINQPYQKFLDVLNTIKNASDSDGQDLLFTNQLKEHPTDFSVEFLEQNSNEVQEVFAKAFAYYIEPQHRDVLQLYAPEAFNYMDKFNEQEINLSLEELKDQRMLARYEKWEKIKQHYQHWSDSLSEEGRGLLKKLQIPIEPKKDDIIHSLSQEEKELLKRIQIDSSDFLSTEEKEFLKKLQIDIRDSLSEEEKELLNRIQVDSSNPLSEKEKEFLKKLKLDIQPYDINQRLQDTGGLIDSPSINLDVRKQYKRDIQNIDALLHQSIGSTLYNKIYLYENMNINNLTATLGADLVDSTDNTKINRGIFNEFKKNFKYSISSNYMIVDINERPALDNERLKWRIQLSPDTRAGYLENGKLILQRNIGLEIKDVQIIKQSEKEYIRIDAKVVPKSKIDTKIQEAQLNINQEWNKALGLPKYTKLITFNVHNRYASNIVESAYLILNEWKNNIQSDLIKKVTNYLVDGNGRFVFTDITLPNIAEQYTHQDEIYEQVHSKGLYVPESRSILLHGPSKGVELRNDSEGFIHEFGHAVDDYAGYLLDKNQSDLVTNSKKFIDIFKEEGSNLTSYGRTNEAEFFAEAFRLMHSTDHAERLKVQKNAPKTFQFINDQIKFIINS
# SSB-PriA inh – K. pneumoniae PriA-SSBct interaction inhibition; AlphaScreen SSBct-PriA binding, biotinylated peptide; inhibition, % at 33 µM; 430,000 compounds, 0.6% hits; AID 1272365; in the data active = inhibition mostly above about 37%, no sharp cut-off; inactive = mostly below about 20%;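 also: plate controls were negative control peptide for no effect and reference peptide for full effect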
# Autofluor counter – counter-screen for toxin protease inhibitors: compound fluorescence; compound autofluorescence counterscreen, microsphere flow cytometry; hits give high values; fluorescence intensity (test concentration not listed); 360,000 compounds, 3.1% hits; AID 624483; in the data active = fluorescence intensity above about 16000; inconclusive = no clear call, values can overlap the other calls
# BoNT A protease – inhibitors of Botulinum neurotoxin A light chain protease; multiplex microsphere protease substrate cleavage, flow cytometry; 360,000 compounds, 0.17% hits; AID 588499; inhibition, % at 10 µM; also: plate controls were buffer without enzyme for full effect and enzyme alone for no effect
# * hit, by the source's call; ? = inconclusive; . = no result given; ! = repeats disagree. Only some compounds are listed: those with a hit (about 3.1% of all), similar ones and a draw of the others. Rule as the data show it, unless noted: active = inhibition above about 30%; inconclusive = no clear call, values can overlap the other calls; inactive = below that.
SMILES,BoNT F protease,Anthrax LF inh2,SSB-PriA inh,Autofluor counter,BoNT A protease
CCOC(=O)N1CCN(C(=O)[C@H]2C[C@@H]2c2ccc3c(c2)OCO3)CC1,.,.,-12,.,.
Cc1ccc(N2CCCS2(=O)=O)cc1NS(=O)(=O)CC12CCC(CC1=O)C2(C)C (stereo not drawn),.,.,3,.,.
COc1ccc(-c2c(C)nn3c(N4CCC(C(=O)NCCN(C)C)CC4)cc(C)nc23)cc1OC,-2,-2,14,23368*,-2
Cc1cc(S(=O)(=O)NCC(c2ccco2)N2CCc3ccccc3C2)ccc1F (stereo not drawn),.,.,6,.,.
O=C1c2ccccc2C(=O)N1CCC(=O)N1CCCc2ccccc21,2,-4,-4,2799,0
CCCn1c(SCC(=O)N2CCN(c3ccc(OC)cc3)CC2)nc2c1c(=O)n(C)c(=O)n2C,-1,-2,-12,19577*,0
Cc1cc2nc(-c3ccc(F)cc3)c(Cc3ccccc3)n2c(C)c1Br,4,3,.,5770,2
Cc1ccc(S(=O)(=O)NCCCCCCNS(=O)(=O)c2ccc(C)cc2)cc1,-2,0,.,3750,0
COc1cc(C(=O)N2CCCC(c3nc(-c4cccs4)no3)C2)cc(OC)c1OC (stereo not drawn),-4,-9,4,17019*,-5
O=C(CCn1cnc2c(cnn2-c2ccc(F)cc2)c1=O)NCc1cccnc1,.,.,-6,.,.
CCOC(=O)N1CCN(C(=O)CN(C2CCCCC2)S(=O)(=O)c2ccc(C)cc2)CC1,3,2,3,3169,0
O=[N+]([O-])c1cccc(-c2ncc3ccccn23)c1,-5,2,3,4652,7
CC(NCc1cc(Br)ccc1OCC(N)=O)C12CC3CC(CC(C3)C1)C2 (stereo not drawn),?,-36,-1,21485*,-68
COc1ccc(CNc2nc3nc(C)cc(C)n3n2)cc1,-4,0,6,23427*,-3
COc1ccc(OC)c(NC(=O)CSc2nc3ccccc3c(=O)n2CCNC(C)=O)c1,-4,1,-8,20543*,-3
Cc1ccccc1C(=O)NNc1ccc([N+](=O)[O-])cc1,10,-8,-9,19390*,?
CCC(C)[C@H](NC(=O)NC1CCN(Cc2ccccc2)CC1)C(=O)OC (stereo partly drawn),3,2,-8,22325*,2
COc1ccc(-n2cnc3cc(NCc4ccccn4)ccc32)cc1,-6,-3,32,18683*,2
COc1ccc(S(N)(=O)=O)cc1N(C)S(C)(=O)=O,.,.,3,.,.
Cc1occc1C(=O)Nc1nc(-c2ccccn2)cs1,.,.,112*,.,.
COc1ccccc1-c1csc(/C(C#N)=C2\C=CC=CN2C)n1,.,.,70*,.,.
CN(CC(=O)N1CCN(c2ncccn2)CC1)c1nc2c(C(F)(F)F)cccc2s1,.,.,-13,.,.
CCOC(=O)c1sc2nc(CC(=O)OC)nc(NCCN(CC)CC)c2c1C,2,-3,-3,18785*,3
Cc1oc2c(c1C(=O)c1ccc(Cl)cc1)C(=O)C(=O)c1ccccc1-2,13,21,7,1961,30*
Fc1ccc(-c2cc(C(F)(F)F)nc(-n3cccn3)n2)cc1,1,-2,-22,4886,0
SMILES,BoNT F protease,Anthrax LF inh2,SSB-PriA inh,Autofluor counter,BoNT A protease
COc1ccc(Cn2c(/C=C/c3ccccc3)nc3ccccc32)cc1,-4,2,-67,24328*,-1
CCc1ccc(CCC(=O)Nc2ccc(C)c(C)c2)o1,-6,-3,-15,8496,0
COc1ccc(-c2cc3c(=O)n(CC(=O)N4CCN(C)CC4)ncn3n2)cc1,-14,-6,101*,4343,-1
Cc1ccnc(NS(=O)(=O)c2ccc(NC(=O)c3c(F)cccc3F)cc2)n1,.,.,4,.,.
CC1CCN(/C=C(\C#N)S(=O)(=O)c2ccc(Cl)cc2)CC1,.,.,-3,.,.
CCC(=O)Nc1ccc(Oc2ccc3c(c2)C(=O)N(c2ccc(O)cc2)C3=O)cc1,1,0,-2,21982*,?
CCOC(=O)C1CCN(Cc2ccc(OC)cc2OC)CC1,-13,-6,-9,4278,0
c1ccc(-c2csc3ncnc(NCCCN4CCOCC4)c23)cc1,3,3,0,2740,0
Cc1ccc(NC(=O)CCn2c(=O)[nH]c3ccsc3c2=O)cc1,.,.,1,.,.
O=C(Cn1nc(C(F)(F)F)c2c1CCCC2)Nc1ccc2c(c1)OCO2,-4,-4,-15,21133*,-1
Cn1c(SCC(=O)Nc2nccs2)nnc1-c1ccc(S(=O)(=O)N2CCCC2)cc1,6,0,-11,19176*,4
CCc1ccc2nc(NCc3ccccc3)sc2c1,.,.,15,.,.
C=CCNC(=S)NNC(=O)c1ccc(OC(C)C)cc1,-12,-9,-15,9572,-1
CCCC(=O)Nc1nnc(Cc2ccccc2)s1,-1,-3,-6,24700*,-2
CCOc1ccc(C(=O)N(CN2CCCC2=O)c2ccccc2)cc1,0,0,-17,19439*,?
CC(C)CCN(C(=O)Nc1ccccc1)C(C)c1cccs1 (stereo not drawn),-5,-3,-36,20892*,-1
COC(=O)c1c(C(=O)OC)c(-c2ccc(C)cc2)n2c1CCC2,-7,0,-3,24446*,-5
COc1ccc(CNc2ccc(C)c(C)c2)cc1,4,-3,-5,3949,0
